Assay results as given in PubChem BioAssay AID463195 (Sanford-Burnham Center for Chemical Genomics, 2010).
Among all 330,000 compounds or so, about 4,600 (1.4%) were called active. The full list was thinned out, with actives kept by preference. A number with no mark means an inactive call.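 The calls were made as follows: active = inhibition of 40% or more at the single tested concentration; inactive = the rest.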

test: wild-type TIM10 yeast growth inhibition – luminescence, uHTS, counter-screen for tim10-1 yeast inhibitor project, primary screen (AID 463195);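 also: wild-type TIM10 isogenic control strain grown at permissive 25 °C; 0% = DMSO yeast wells and 100% = minimal medium wells without yeast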; conditions: S. cerevisiae TIM10 strain growth, BacTiter-Glo luminescence, 24 h; at 10 µM; hits give high values

SMILES | inhibition
CCCc1nc2c(c(=O)c3ccccc3n2C)c(=O)n1C1CCCCCC1 | 49.4% (active)
COC(=O)c1sc(-c2ccc(C(C)(C)C)cc2)cc1NC(=O)/C=C/C(=O)O | -5.28%
Cc1nn(Cc2ccc(Cl)c(Cl)c2)c(C)c1NC(=O)c1cc(C2CC2)on1 | 43% (active)
CC1(C)CCSC(/C=C/c2ccccc2)=N1 | 59.5% (active)
O=C(c1ccc(-n2cnnn2)cc1)N1CCN(C(c2ccccc2)c2ccccc2)CC1 | 2.74%
CCn1c(CNS(=O)(=O)c2ccc(Cl)cc2)n[nH]c1=S | -9.99%
O=C(CCNS(=O)(=O)c1ccc(Br)cc1)NCC1CCCO1 (centres undefined) | -3.43%
S=C(NCCCc1ccccc1)Nc1ccc(Br)cc1 | 43.1% (active)
NS(=O)(=O)c1ccc(N=Nc2c(O)[nH]c3ccc(Br)cc23)cc1 | -10.2%
COc1ccc(S(=O)(=O)Nc2cc(C)on2)cc1NC(C)=O | 12%
COc1cccc2cc(/C(C)=N/NC(=O)c3ccco3)oc12 | 7.37%
CC(=O)c1ccc(NC(=S)N(Cc2ccccc2)C(C)C2CC2)cc1 (centres undefined) | 12.5%
Cc1c(CNCCc2ccccc2)c(C(=O)O)c(C)n1-c1ccccc1 | -4.69%
O=C(CSCc1ccccc1)Nc1ccccc1 | -3.8%
COc1ccccc1N1N=C(c2cccs2)CC1c1ccccc1 (centres undefined) | 23%
C=C(C)c1cccc(C(C)(C)NC(=O)N2CCN(c3ncccn3)CC2)c1 | 3.72%
O=[N+]([O-])c1cc([N+](=O)[O-])c(Oc2cc(F)cc(F)c2F)cc1NN1CCCCC1 | -1.5%
Cc1cccc(-n2ncc3c(=O)[nH]c(SCC(=O)Nc4cc(C)on4)nc32)c1 | -12.1%
N#C/C(=C\c1ccc(O)c(O)c1)C(=O)NCc1ccccc1 | -1.33%
COc1cccc(-n2c(=S)sc3c(=O)n(-c4ccccc4C)c(SCC(=O)O)nc32)c1 | 8.02%
Cc1cccc(NC(=O)CCn2c(=O)oc3ccccc32)c1 | -10%
CC(C)c1ccc(NC(=O)COC(=O)c2ccc(CN3CCCC3=O)cc2)cc1 | 1.1%
Cc1ccoc1C(=O)Nc1cccc(Oc2ccccc2)c1 | 55.2% (active)
O=C(NC(=O)c1ccccc1N1CCCCC1)Nc1ccc(Br)cc1 | 14.8%

SMILES | inhibition
O=C(NCc1cccnc1)c1cnc2ccccc2n1 | 3.89%
Cc1[nH]c(=O)c(C(=O)/C=C/c2ccccc2)c2c1CCCC2 | 45% (active)
O=C(Nc1cccc(Cl)c1)OCc1ccccn1 | 47.9% (active)
COc1ccccc1C1=CC(=O)C[C@H](c2ccc(F)cc2)C1 | -15.1%
COc1ccc2c(c1)c(C(=O)N/N=C/c1cccs1)c(C)n2C | 24%
Cn1c2ccccc2c2c(C(=O)N3CCN(c4ccc(F)cc4)CC3)cn(C3CCCC3)c(=O)c21 | 37.3%
O=C(N/N=C/c1cccc(Br)c1)c1ccc(N2CCCC2=O)cc1 | 12%
O=C(NCc1ccc(Cl)cc1)NCc1ccc(Cl)cc1 | -12.6%
N/C(Cc1ccc([N+](=O)[O-])cc1)=N\OC(=O)C1CCCCC1 | 56% (active)
CCC1CCc2c(sc(NC(C)=O)c2C#N)C1 (centres undefined) | 7.23%
O=C(COC(=O)c1ccc(Cl)nc1)NCc1cccs1 | 7.82%
Cn1ccnc1SCC(=O)Nc1ccc2c(c1)OCCO2 | 8.81%
O=C(Nc1ccc2oc(-c3ccccc3F)nc2c1)c1ccco1 | 67.2% (active)
COc1cccc(NC(=O)CN(C)C(=O)/C=C/c2cn(-c3ccccc3)nc2-c2cccs2)c1 | -5.41%
Cn1nnc2cc(C(=O)NCCC3=CCCCC3)ccc21 | 9.76%
Cc1ccc(OCC(=O)Nc2cccc3c2CCCC3)cc1C | 28.1%
COCCn1c(C)cc(C(=O)COC(=O)/C=C/c2cccc(OC)c2)c1C | 17.6%
Cn1cnc([N+](=O)[O-])c1Sc1ccccc1 | 21.8%
COCCn1c(=O)[nH]c(=O)c2cc(C(=O)c3cc(OC)ccc3O)cnc21 | -1.14%
O=C(O)CC1(CC(=O)Nc2cccc(C(F)(F)F)c2)CCCC1 | -9.42%
Cc1ccccc1N1CCN(C2CCCN(C(=O)c3ocnc3C)C2)CC1 (centres undefined) | -0.332%
CC(C)CCn1cnc2c1c(=O)n(CC(=O)NC(N)=O)c(=O)n2Cc1ccccc1 | 2.63%
COc1ccc(N2C(=O)C3C(C2=O)C(C(=O)c2ccccc2)N2CCCC32)cc1 (centres undefined) | 7.93%
Cc1cc(C(F)(F)F)nc(SCC(=O)Nc2nccs2)n1 | 2.33%

SMILES | inhibition
CCCN(CC1COc2ccccc2O1)C(=S)Nc1ccc(C)cc1 (centres undefined) | 30.5%
CCn1c(=O)c2ccccc2n(CC(=O)N2CCCc3ccccc32)c1=O | -2.71%
CCc1c(C)nc(N)n2c(SCC(=O)NC3CCCCC3)nnc12 | -10.7%
COc1nc(NC2CCCCC2)nc(N2CCCCCC2)n1 | 40% (active)
N#CCC(=O)N/N=C/c1cn(Cc2ccc3ccccc3c2)c2ccccc12 | -20.2%
CCN(CC)C(=O)[C@H]1C[C@H](CC(=O)NCC23CC4CC(CC(C4)C2)C3)C(=O)N2CCc3c([nH]c4cc(CCC(=O)N(C)C)ccc34)[C@]12C | 6.94%
CCOC(=O)c1c(NC(=O)c2ccc(S(=O)(=O)N(C)CC3CCCO3)cc2)sc2c1CC(C)(C)NC2(C)C (centres undefined) | -10.5%
O=C(O)C1C2CC2CN1C(=O)c1ccc(Cl)cc1Cl (centres undefined) | -17.4%
Cn1c(=O)cc(OCCCC(=O)N2CCN(c3ccccn3)CC2)c2ccccc21 | 13.5%
Cn1cc(CCC(=O)NC2CC2)c2ccccc21 | 4.31%
CCc1ccc(-n2c(=S)sc3c(=O)n(-c4ccccc4OC)c(=S)[nH]c32)cc1 | -1.05%
CN(CC(=O)Nc1ccc(Cl)cc1)C(=O)CNC(=O)c1ccc2ccccc2c1 | -7.81%
O=C(Oc1ccc(C(=S)N2CCOCC2)cc1)c1ccc(F)cc1 | 7.76%
COc1ccc(CCNC(=O)CSc2nnc(-c3cccc(F)c3)o2)cc1OC | 1.74%
O=C(Nc1ccc(N2CCN(C(=O)c3ccccc3)CC2)c(Cl)c1)c1ncn[nH]1 | -12.4%
O=C(Cn1c(N2CCN(C/C=C/c3ccccc3)CC2)nc2ccccc21)c1ccccc1 | 30.9%
O=[N+]([O-])c1ccccc1/C=N/n1c(COc2ccccc2)n[nH]c1=S | 17.8%
COc1ccc(N2C(=O)CC(Sc3n[nH]c(-c4ccc(C)cc4)n3)C2=O)cc1 (centres undefined) | 54% (active)
CC1CCCCC12NC(=O)N(CC(=O)OCc1c(F)cccc1Cl)C2=O (centres undefined) | 1.25%
NC(=O)C(Cc1ccccc1)NC(=O)C12CC3CC(CC(C3)C1)C2 (centres undefined) | 16.3%
Cc1onc(C(=O)NCc2ccc(F)cc2)c1[N+](=O)[O-] | -0.126%
Cc1ccc(CCN2CC(C(=O)O)CC2=O)cc1 (centres undefined) | -9.17%
OC(CNCC1CCCO1)Cn1c2ccc(Br)cc2c2cc(Br)ccc21 (centres undefined) | 62.5% (active)
Cc1nn2c(c1-c1ccccc1)N=C(c1ccco1)CC2c1ccccc1 (centres undefined) | 48.1% (active)

SMILES | inhibition
Cc1cc2oc(=O)cc(CN3CCN(S(=O)(=O)c4cccs4)CC3)c2cc1C(C)C | -1.14%
Cc1ccc(-c2ccc(/C=C(\C#N)C(N)=S)o2)c([N+](=O)[O-])c1 | 51.5% (active)
CSc1ccccc1NC(=O)c1cc(C2CC2)on1 | 7.03%
COc1ccc(S(=O)(=O)N2CCN(C(=O)NC3CCCCC3)CC2)cc1 | -5.18%
COc1ccc(Cc2nnc(N/N=C/c3ccccc3O)[nH]c2=O)cc1OC | 9.37%
CS(=O)(=O)N(CC(=O)Nc1ccc(Cl)c(Cl)c1)C1CCCCC1 | 27.6%
O=C(NCc1ccccc1)c1ccc(CNc2c(N3CCCC3)c(=O)c2=O)cc1 | 2.83%
COc1cccc(NC(C)=[N+](C)CCNS(=O)(=O)c2ccc(Cl)cc2)c1 | -4.11%
O=C(NCCc1ccco1)c1nn(Cc2ccccc2)c(=O)c2ccccc12 | 2.63%
O=C(NCc1ccc(F)cc1)C1CCN(C(=O)Nc2ccc(F)cc2)CC1 | -14%
CC1=C(C)CC(C(=O)NNC(=O)c2csc3c2CCC(C(C)(C)C)C3)C(C(=O)O)C1 (centres undefined) | 5.91%
CNS(=O)(=O)c1ccc(NC(=O)C2CC(=O)N(c3ccc(Cl)cc3)C2)cc1 (centres undefined) | -1.17%
Cc1ccc(Nc2cc(=O)n(C3CCCCC3)c(=O)[nH]2)cc1C | 4.8%
CCOC(=O)C1CCCN(C(=O)c2ccc(CS(=O)(=O)c3ccc(Br)cc3)o2)C1 (centres undefined) | 4.19%
CCc1sc(C(=O)N2CCN(CC(=O)Nc3cccc(F)c3)CC2)cc1C | 60.2% (active)
C/C=N/NC(=O)CCCC(=O)N/N=C/C | 19.2%
C[C@@H](NC(=O)OC(C)(C)C)c1nnc(S(=O)(=O)Cc2ccccc2)o1 | 40.3% (active)
O=C(CCN1CCc2ccccc2C(O)(c2ccccc2)C1)c1ccc2c(c1)OCCO2 (centres undefined) | 47.8% (active)
CCOc1ccc(/C(O)=C2\C(=O)C(=O)N(c3ccc(OC)cc3)C2c2ccccc2[N+](=O)[O-])cc1 (centres undefined) | 23.4%
C/C(N)=C(/C#N)C(=O)COC(=O)c1cc(-c2ccc(C)cc2)nc2ccccc12 | 23.8%
CCC(C)(C)NC(=O)CN(C(=O)CCC(=O)Nc1cc(C)ccn1)c1ccc2c(c1)OCCO2 | 17.4%
CCn1c(CSCc2c(Cl)cccc2Cl)n[nH]c1=S | 53.7% (active)
